# About 6,200 (1.7%) of roughly 360,000 compounds were called active. The full list was thinned out, with actives kept by preference. Values without a mark were called inactive.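 How the source made its calls: active means inhibition of at least 50% at 20 µM; inactive means the rest.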
# Test: Peg3 promoter-driven luciferase inhibitors, primary screen, cell-based, HeLa, luciferase luminescence (AID 588405)
# Details: HeLa PEG-Prom luciferase reporter, overnight, at 20 µM, stronger effect = higher value
row,Compound,inhibition
1,CC1=C(C(=O)Nc2ccccc2)S(=O)(=O)CCO1,9.24%
2,Cc1ccc(C)c(NC2=NCCCS2)c1,4.99%
3,O=C(CSC1c2ccccc2-c2ccccc21)N/N=C/c1ccccc1,28.7%
4,c1ccc(N2Cc3ccccc3-n3nncc3C2)nc1,-7.56%
5,COc1cc(-n2c(=S)[nH]c3ccc(C)cc3c2=O)c(Cl)cc1Cl,30.3%
6,O=c1[nH]c2ccccc2n1C1CCN(C(c2ccccc2)c2nnnn2Cc2ccccc2)CC1 (stereo unspecified),71% (active)
7,CC1([N+](=O)[O-])COP(=O)(Nc2ccc(F)cc2)OC1 (stereo unspecified),3.6%
8,COc1ccc(C(=O)CC2C(=O)N(C)C(=O)N(C)C2=O)cc1,13.1%
9,O=P(OC1=CCCCC1)(c1ccccc1)c1ccccc1,8.64%
10,CC1CC=CCC12C(=O)NC(=S)NC2=O (stereo unspecified),4.94%
11,CCC(C)(O)C(=O)OC1C(=O)OC2CC3C(C)=CC(=O)C(O)C3(C)C3C4(O)OCC23C1C(C)C4O (stereo unspecified),100% (active)
12,COc1ccccc1NC(=O)N1C[C@@H]2C[C@@H](C1)c1cccc(=O)n1C2,-1.31%
13,O=C1C2(Cl)C3(Cl)C4(Cl)C(Cl)(Cl)C5(Cl)C3(Cl)C1(Cl)C5(Cl)C24Cl (stereo unspecified),86.1% (active)
14,c1cc2c(cc1C1OCC3C(c4ccc5c(c4)OCO5)OCC13)OCO2 (stereo unspecified),-66.8%
15,C[C@]12CCC3C(CC[C@H]4[C@H](O)[C@H](O)CC[C@]34C)C1CC[C@@H]2O (stereo partly specified),0.2%
16,Fc1ccc(C2N3CCCN23)cc1 (stereo unspecified),2.08%
17,COc1ccc(-n2nnnc2C(c2cccc3ccccc23)N2CCC(n3c(=O)[nH]c4ccccc43)CC2)cc1 (stereo unspecified),50.2% (active)
18,CC(C)CN1Cc2cc(N3CCCCC3)ccc2-n2nncc2C1,-1.02%
19,CSCCC(c1nnnn1C(C)(C)C)N1CCC(n2c(=O)[nH]c3ccccc32)CC1 (stereo unspecified),17.6%
20,O=C(C1CC(=O)N(C2CCCC2)C1)N1CCC2(CC1)OCCO2 (stereo unspecified),-6.37%
21,O=C1NCN(c2ccccc2)C12CCN(C(c1cccs1)c1nnnn1C1CCCCC1)CC2 (stereo unspecified),22%

# Source: PubChem BioAssay AID588405 (Sanford-Burnham Center for Chemical Genomics, 2011)
